High-throughput results (PubChem)
Most compounds without a hit are left out; they make up all but 9.2% or so of the library.
SMN2 splice up – SMN2 splice variant enhancement. HEK293 SMN2-luciferase splicing reporter, luminescence, 30-36 h. Potency, µM (titrated, usually from 46.1 µM), for inactives: at the top dose activity change, positive = activation, most hits filed as activators. 2.8% of 210,000 active; further: % of control where 0% means no effect; nearly all actives have a fitted effect of over 55% in size
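qHTS luciferase splicing reporter: luminescence rises when SMN2 exon 7 is included in transfected HEK293 cells. Compound exposure lasted 30-36 h at 37C, with 4.5 mM final sodium butyrate as control, followed by a ONE-Glo read.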
ELG1 repair inh – blocks ELG1-dependent DNA repair in HEK293T cells; 2.3% of 330,000 active; HEK293T ELG1-luciferase reporter, luminescence, 16 h; DNA damage induced by 5-fluorouridine; Potency, µM (titrated, usually from 46.1 µM), without a hit: at the highest dose activity change, negative = inhibition, usual class: inhibitors; further: on the % scale 0 is the no-effect control and ±100 the full control effect; nearly all actives have a fitted effect of over 55% in size
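Reporter activity after DNA damage by 5-fluorouridine is monitored. Compound-treated cells incubate 16 hr at 37 °C, then ONE-Glo is added for 30 min before luminescence reading.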
FLuc modulator – firefly luciferase modulation, counter-screen for miR-21 project | P08659 | Potency, µM (titrated, usually from 57.5 µM), for the others: at the highest dose activity change, negative = inhibition, hits mostly inhibitors | purified FLuc, Km substrates, luminescence inhibition | 6.9% of 360,000 active;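 further: plate controls were vehicle for no effect and reference inhibitor for full effect; nearly all actives have a fitted effect of over 55% in size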
Target sequence (P08659 whole entry, looked up): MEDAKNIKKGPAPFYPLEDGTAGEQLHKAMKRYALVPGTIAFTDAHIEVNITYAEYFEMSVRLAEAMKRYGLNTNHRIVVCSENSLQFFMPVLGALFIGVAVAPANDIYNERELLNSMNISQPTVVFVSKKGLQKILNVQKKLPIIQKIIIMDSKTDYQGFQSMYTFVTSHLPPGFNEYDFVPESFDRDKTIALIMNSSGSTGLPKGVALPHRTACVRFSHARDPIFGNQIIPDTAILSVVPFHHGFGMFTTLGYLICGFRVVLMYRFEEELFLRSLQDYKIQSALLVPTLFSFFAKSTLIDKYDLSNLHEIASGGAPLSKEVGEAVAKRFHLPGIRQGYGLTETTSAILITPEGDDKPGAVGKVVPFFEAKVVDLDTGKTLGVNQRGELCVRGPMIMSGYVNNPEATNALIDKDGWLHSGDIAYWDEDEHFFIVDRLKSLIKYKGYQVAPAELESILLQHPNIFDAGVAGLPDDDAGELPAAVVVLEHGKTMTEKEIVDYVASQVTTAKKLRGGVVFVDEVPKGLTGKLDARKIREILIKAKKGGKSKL
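Purified P. pyralis luciferase (10nM final) with 10uM D-luciferin and 10uM ATP (Km levels) in 50mM Tris acetate pH 7.5, 10mM Mg acetate, 0.01% Tween-20, 0.05% BSA; qHTS 6-point titration, ~60 µM downward; luminescence read.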
ELG1 genotoxic – genotoxicity induction in ELG1-luciferase HEK293T cells; HEK293T ELG1-luciferase reporter, luminescence, 16 h; Potency, µM (doses to about 46 µM), inactives show top-dose activity change, positive = activation, most hits filed as activators; 1.3% of 330,000 active; AID 504466; further: % of control where 0% means no effect; nearly all actives have a fitted effect of over 60% in size
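HEK293T cells expressing luciferase-tagged ELG1 were exposed to compound or DMSO vehicle for 16 hr at 37 °C and 5% CO2. Luciferase activity was then measured with ONE-Glo after 30 min at room temperature.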
Rab9 prom act – activators of Rab9 promoter; 2.8% of 320,000 active; AID 485297; Potency, µM (titrated, usually from 9.22 µM), for inactives: at the top dose activation, negative = inhibition, most hits filed as activators; Huh7 Rab9 promoter-luciferase reporter, luminescence, 24 h; further: % of control where 0% means no effect; nearly all actives have a fitted effect of over 60% in size
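Promoter activation is measured as luciferase luminescence in Huh7 cells stably transfected with a Rab9 promoter–luciferase construct, following 24 h compound exposure at 37 °C and 10 min reagent incubation at ambient temperature.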
NPC1 promoter act – activates the NPC1 promoter | Huh7 NPC1 promoter luciferase reporter, 24 h | Potency, µM (highest dose often 9.22 µM), inactives show at the highest dose activation, actives largely listed as activators | 2.4% of 320,000 active | AID 485313; further: % of control where 0% means no effect; nearly all actives have a fitted effect of over 60% in size
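Luciferase expression driven by the NPC1 promoter was measured in stably transfected Huh7 cells after a 24 h compound incubation, using a luciferase reagent and a luminescence read.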
Active calls of the source: *; ? = inconclusive; . = no result shown; [ ] = dose if it differs, or a comment. The call rests on the fitted dose curve; in most records, active means well fitted curve in the direction sought with a large enough effect; inconclusive means small, poorly fitted or top-dose-only effect, or another doubt; inactive means no such curve, though single readings can be large; an effect the other way counts as inactive or inconclusive. Potency means the concentration at half of the fitted maximal effect.

SMILES	SMN2 splice up	ELG1 repair inh	FLuc modulator	ELG1 genotoxic	Rab9 prom act	NPC1 promoter act
COc1ccc(CCNC(=O)CCCCCN2C(=O)[C@@H]3Cc4ccccc4CN3C2=O)cc1OC	.	?	0.8%	-7.7%	-2.0%	-2.3%
CC(C)(C)c1csc(NC(=O)c2ccc3nccnc3c2)n1	13.6%	?	8.49µM*	8.2%	3.55µM*	2.51µM*
COc1ccc(/C=N/NC(=O)c2ccc[nH]2)cc1	.	?	5.36µM*	8.2µM*	1.58µM*	2.51µM*
Oc1c(C=Nc2ccccc2)sc2ccccc12	.	3.5%	2.6%	1.8%	-4.2%	-3.7%
O=C1/C(=C\c2ccccc2)SC(=S)N1CCC(=O)N1CCCCC1CCO (stereo not given)	.	-3.3%	16.9µM*	-4.9%	-0.3%	-7.7%
CCOC(=O)C1CCCN(S(=O)(=O)CCNC(=O)c2cccc(OC)c2)C1 (stereo not given)	.	?	-5.1%	-1.7%	-0.4%	-2.0%
Cc1oc(-c2ccc(-c3ccccc3)cc2)nc1CN(CCO)C(C)C	.	?	10.7µM*	?	?	?
O=C(Nc1ccc(CN2CCCCC2)cc1)c1ccc2c(c1)OCO2	8.1%	?	?	?	4.8%	0.6%
CCCCOc1cccc(C2c3c(oc4ccccc4c3=O)C(=O)N2c2ccccn2)c1 (stereo not given)	5.5%	.	-0.1%	.	.	.
C(=N\Nc1ccccn1)/c1cccnc1	.	42.1%	?	6.7%	20.3%	18.2%
Cc1ccnc(NC(=O)CCNC(=O)c2ccc(Cl)cc2)c1	.	1.8%	1.0%	10.7%	-2.6%	3.7%
CCOC(=O)c1ccc(NC(=O)c2ccc(NS(C)(=O)=O)cc2)cc1	-12.9%	-3.9%	?	-3.4%	-2.5%	-3.6%
CCOC(=O)c1nn(-c2ccc3c(c2)OCCO3)cc1O	?	?	3.01µM*	8.2µM*	2.82µM*	2.82µM*
COc1ccc(-c2cc(C(=O)O)c3sc(N4CCCCC4)nc3n2)cc1OC	4.2%[1.84 µM]	4.9%	4.78µM*	1.0%	9.8%	1.0%
O=C(Nc1ccc2oc(-c3ccccc3)nc2c1)c1ccccc1F	12.6µM*	?	?	18.8%	2.51µM*	?
Cc1nc2ccc(N=NC3=C(O)CC(C)(C)CC3=O)cc2s1	?	?	4.26µM*	?	1.6%	-2.2%
CCOC(=O)CSc1nc2c([nH]c3ccccc32)c(=O)n1-c1ccc(OCC)cc1	.	.	1.9%	.	.	.
CCC(C)(C)C1CCC2(CC1)NC(=S)N(c1ccccc1)N2 (stereo not given)	.	8.2µM*	?	?	-2.7%	-0.8%
O=C(N/N=C/c1ccccc1[N+](=O)[O-])c1ccc2c(c1)OCCO2	.	?	0.239µM*	?	?	0.631µM*
COc1ccc(N2C(S)=C(C#N)C(=O)NC23CCCCC3)cc1	.	15.1%	26.9µM*	-0.1%	0.7%	0.7%
Cc1ccc(NC(=O)Cn2c(=O)ccc3cc(S(=O)(=O)N4CCC(C)CC4)ccc32)c(C)c1	.	.	-7.2%	.	.	.
O=C1c2ccccc2CN1C(CO)Cc1ccccc1 (stereo not given)	.	15.1%	-0.4%	2.2%	-0.6%	-1.9%
O=C(c1ccc([N+](=O)[O-])o1)N1CCN(c2nc3ccc(F)cc3s2)CC1	.	?	5.5%	-3.6%	15.9%	-5.7%
CCOc1cc([N+](=O)[O-])cc2c1C(=O)Nc1ccccc1O2	-18.0%	7.3µM*	-8.0%	-0.4%	-3.9%	-3.1%
